Compound activity as filed in PubChem BioAssay.
VACV Venus inh – vaccinia inhibition (Venus reporter); Vaccinia virus Venus reporter expression, fluorescence; Potency, µM (titrated, usually from 36.5 µM), for inactives: at the top dose activity change, negative = inhibition, hits mostly inhibitors; AID 720580; 0.46% of 330,000 active; calls by dose curve; tested in A549 cells; also: nearly all actives have a fitted effect of over 30% in size
Lassa entry inh – inhibitors of Lassa virus binding or cell entry; Lassa virus pseudotype entry inhibition, cell reporter; Potency, µM (top dose mostly 37.9 µM), for the others: at the highest dose activity change, negative = inhibition, actives largely listed as inhibitors; 1.2% of 300,000 active; AID 540256; calls by dose curve; tested in HEK293 cells; also: nearly all actives have a fitted effect of over 50% in size
Vaccinia mCherry – inhibitors of vaccinia virus infection (mCherry reporter signal). Potency, µM (top dose mostly 36.5 µM), without a hit: at the highest dose activity change, negative = inhibition, hits mostly inhibitors. Vaccinia virus mCherry reporter infection, fluorescence. 0.63% of 310,000 active. AID 720579; calls by dose curve; tested in A549 cells; also: nearly all actives have a fitted effect of over 35% in size
Marburg entry inh – blocks Marburg virus binding to or entry into cells | Marburg virus pseudotyped entry inhibition, cell reporter | Potency, µM (series often up to 37.8 µM), without a hit: top-dose activity change, negative = inhibition, actives largely listed as inhibitors | 1.8% of 300,000 active | AID 540276; calls by dose curve; tested in HEK293 cells
* marks the source's active call; other numbers are inactive results; i = inactive; ? = inconclusive; . = not tested or not shown; ! = not confirmed by another sample; [ ] = dose if it differs, or a comment. Sampled rows, rich in hits. Any-hit rate of the full collection: about 2.5%. % is scaled to controls: 0 for no effect and ±100 for the full control effect; potency is read from the fitted curve at half-maximal effect.

SMILES	VACV Venus inh	Lassa entry inh	Vaccinia mCherry	Marburg entry inh
CN(C)CCNC(=O)c1cccc2nc3c(ccc4ccccc43)nc12	11.2µM*	?	?	?
O=C(NCCc1ccccc1)[C@@H]1CC=C[C@@H]2CCN(C3CC3)C(=O)[C@@H]21	-27.2%	.	-13.5%	.
CS(=O)(=O)c1nc(-c2ccc(Br)cc2)cc(-c2ccccc2)c1C#N	.	5.8µM*	.	?
COC(=O)N[C@H](CC(C)=O)c1ccc(Cl)cc1	.	.	.	2.9%[14.2 µM]
Cc1nc2ccc(NC(=O)c3cccc(S(=O)(=O)N(C)c4ccccc4)c3)cc2s1	?	?	?	17.8µM*
CNCC[C@H](Oc1ccccc1OC)c1ccccc1	.	.	.	18.3µM*
Cc1sc2ncnc(N3CCC(C(=O)Nc4ccc(Br)cc4Br)CC3)c2c1C	-9.3%	?	-8.2%	11.2µM*
CN(C)C(=O)COC(=O)c1ccccc1OCC(=O)Nc1ccc(Br)cc1	-4.2%	.	-7.0%	.
OCC1OC(n2cnc3c(Cl)ncnc32)C(O)C1O (stereo not drawn)	13.1%	.	-23.8%	.
Cc1cc(C)cc(N(C(=O)CNS(=O)(=O)c2ccccc2)C(C(=O)NCc2ccccc2)c2ccc(C)o2)c1 (stereo not drawn)	-12.4%	11.6µM*	-0.1%	?
O=C1[C@H]2[C@H]3[C@H](O)[C@H](O)C/C(=N\OCc4ccccc4)[C@H]3CC[C@H]2C(=O)N1C1CCCCC1	.	.	.	-25.4%[14.2 µM]
CN1CCN(c2ccc(NC(=O)c3ccc(-c4ccc(Cl)cc4)o3)cc2)CC1	11.2µM*	?	?	?
O=c1[nH]c(=O)n(C2CC(O)C(CO)O2)cc1I (stereo not drawn)	?	18.6%[46.1 µM]	5.01µM*	19.1%
c1ccc2c(c1)[IH]c1ccccc1-2	11.2µM*	.	?	.
COCCN1C(=O)NC(c2cccc(F)c2)C(C(=O)OC)=C1C (stereo not drawn)	.	.	.	1.2%[14.2 µM]
COc1cccc2c1C(=N)c1c(O)c3c(c(O)c1C2=O)CC(O)(C(C)=O)CC3OC1CC(N)C(O)C(C)O1 (stereo not drawn)	?	0.631µM*	150.3%	0.355µM*
O=C(CSc1nc2nc3c(cc2c(=O)n1-c1ccccc1)CCCC3)Nc1cccc2ccccc12	-13.4%	4.2%	-2.4%	?
CC(=O)OC(C)CS(=O)(=O)c1ccccc1 (stereo not drawn)	7.94µM*	9.5%	7.94µM*	17.2%[46.1 µM]
Cc1ccccc1Nc1nc(N)nc(COC(=O)c2cccn2C)n1	-0.9%	?	-8.9%	-4.9%
OC(CNCCc1ccccc1)COc1ccc(OCC(O)CNCCc2ccccc2)cc1 (stereo not drawn)	?	?	-22.1%	3.16µM*
COc1cc(-c2cc(C)c3cccc(OC)c3n2)cc2c1OCCN(C(=O)CC1NC(=O)c3ccccc31)C2 (stereo not drawn)	-0.4%	.	i	.
O=C(Cc1ccc(Oc2ccccc2)cc1)NO	-18.9%	.	11.1%	.
Cc1ccccc1NS(=O)(=O)c1cc(C(=O)NCCC2=CCCCC2)ccc1C	-25.0%	?	?	-45.3%
Cc1sc(NC(=O)c2ccco2)c(C(c2cccnc2)N2CCC(C)CC2)c1C (stereo not drawn)	.	20.6µM*	.	?
O=c1[nH]cnc2c1sc1nc3c(c(-c4ccc(Cl)cc4)c12)CCC3	2.82µM*	0.1%	.	?
SMILES	VACV Venus inh	Lassa entry inh	Vaccinia mCherry	Marburg entry inh
CSc1nnc(CCNC(=O)c2ccc(-c3cccc(F)c3)cc2)n1-c1ccc(F)cc1	-4.3%	.	-16.3%	.
N[C@@H](Cc1ccc(Oc2ccc(O)cc2)cc1)C(=O)O	.	.	.	-6.1%
CC(=O)c1cn(Cc2ccccc2C#N)c2ccccc12	-5.9%	3.55µM*	i	?
COc1cccc(-c2noc(-c3cccnc3)n2)c1	-7.8%	?	-12.7%	?
Oc1ccc(Cl)cc1C1=NNC(c2cccs2)C1 (stereo not drawn)	-8.5%	.	?	.
O=C(Nc1ccc2nc(-c3ccccc3)[nH]c2c1)c1ccco1	-12.4%	?	-1.6%	?
CCCCOc1cc(C(=O)NCCN(CC)CC)c2ccccc2n1	-9.0%	13µM*	-0.2%	10.3µM*
COCC(=O)Nc1cc(C(=O)N2CCCC2c2nccs2)c2c(c1)nc(-c1ccncc1)n2C (stereo not drawn)	-4.5%	.	-12.0%	.
CC(C)c1ccc(NC(=O)[C@H](NC(=O)[C@@H]2Cc3ccccc3CN2)c2ccccc2)cc1	-25.8%	0.2%[46.1 µM]	-3.6%	3.98µM*
Cc1cccc(-c2cccc(C(=O)N3CCc4c(cnc(C)c4CNC(=O)c4cncs4)C3)c2)c1	-10.1%	.	-20.0%	.
